These results are taken from PubChem BioAssay (EPA / NIEHS).

One may read the AC50 as the midpoint of the concentration-response curve, whichever way the signal moves.

Experiment [1] is described as follows: IUF_NPC2c_oligodendrocyte_migration_120hr: Leibniz Research Institute for Environmental Medicine (IUF) 120-hour Neural Progenitor Cell Migration Assay for Oligodendrocyte Migration (NPC2c) (AID 2284297).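 Also: O4-positive oligodendrocyte migration distance divided by radial glia migration distance.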 An outline of the steps: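 hNPC spheres (GW 16-19 cortex), PDL/laminin, DMEM/F12 3:1 + 1% N2, 37C. Dosing day 0–5, half feed day 3, DMSO ≤0.1%. Fixed 120 h; O4 ICC + Hoechst, HCI. Readout: mean oligodendrocyte distance from sphere edge / radial glia distance.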

The nature of experiment [2]: IUF_NPC2a_radial_glia_migration_120hr: Leibniz Research Institute for Environmental Medicine (IUF) 120-hour Neural Progenitor Cell Migration Assay for Radial Glia Migration (NPC2a) (AID 2284298). An outline of the steps:
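Hoechst-stained nuclei imaged at 120 h; algorithm maps sphere core by densest nuclei, sets migration edge at density threshold, gives radial glia migration distance (um) per well vs DMSO. hNPC spheres (0.3 mm), PDL/laminin, DMEM/F12 3:1 + 1% N2.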

Read-out in experiment [3]: TIMP metallopeptidase inhibitor 2 (TIMP2), TIMP2 (gene 7077)
Put plainly: BSK_hDFCGF_TIMP2: BioMAP Diversity Plus: hDFCGF Assay for TIMP metallopeptidase inhibitor 2 (TIMP2) Biomarker Activity (AID 2284289). The note with it: primary human foreskin fibroblasts. An outline of the steps:
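Primary human foreskin fibroblasts in the hDFCGF system, dosed for 24 h; TIMP-2 level measured by ELISA, fitted in the positive direction against DMSO; cytotoxicity checked in parallel by sulforhodamine B total protein staining.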

Read-out in experiment [4]: Interleukin-1 alpha (IL1a), IL1A (gene 3552)
Put plainly: BSK_IMphg_IL1a: BioMAP Diversity Plus: IMphg Assay for Interleukin-1 alpha (IL1a) Biomarker Activity (AID 2284290). The following applies: primary human endothelial cells with macrophages. An outline of the steps:
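IL-1α is quantified by ELISA at 24 h in the endothelial/macrophage IMphg co-culture, with gain of signal fitted relative to DMSO. Parallel SRB total-protein staining flags overt toxicity.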

Read-out in experiment [5]: E-selectin (Homo sapiens) (UniProt P16581)
Put plainly: BSK_IMphg_ESelectin: BioMAP Diversity Plus: IMphg Assay for Eselectin Biomarker Activity (AID 2284291). The note with it: primary human endothelial cells with macrophages. The method, boiled down:
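Analysed against DMSO baseline in the positive fitting direction, this endpoint is an ELISA read of E-selectin. It comes from human venular endothelial cells co-cultured with macrophages, sampled 24 h post-dose.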

Experiment [6] is described as follows: BSK_IMphg_SRB: Viability Assessment in the BioMAP Diversity Plus: IMphg Assay (AID 2284292).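 Also: measured one day after compound addition.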 The following applies: primary human endothelial cells with macrophages. The method, boiled down: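 SRB viability endpoint: cultures of human endothelial cells plus macrophages fixed with 10% TCA, stained with 0.1% SRB, read at 560 nm 24 h post-dosing. Only gain-of-signal fitted, relative to DMSO.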

Read-out in experiment [7]: Macrophage colony-stimulating factor (MCSF), CSF1 (gene 1435)
In words: BSK_IMphg_MCSF: BioMAP Diversity Plus: IMphg Assay for Macrophage colony-stimulating factor (MCSF) Biomarker Activity (AID 2284293). The note with it: primary human endothelial cells with macrophages. The method, boiled down:
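M-CSF was measured by ELISA in human venular endothelial cell/macrophage co-cultures dosed for 24 hours. Sulforhodamine B staining of parallel cultures assessed cytotoxicity; data fitted against DMSO baseline.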

Read-out in experiment [8]: Interleukin-10 (IL10), IL10 (gene 3586)
Put plainly: BSK_IMphg_IL10: BioMAP Diversity Plus: IMphg Assay for Interleukin-10 (IL10) Biomarker Activity (AID 2284294). The note with it: primary human endothelial cells with macrophages. An outline of the steps: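 IL-10 read by ELISA after 24 h chemical exposure of primary human venular endothelial cell/macrophage cocultures, with DMSO as baseline. Parallel SRB staining (560 nm) gauged overt cytotoxicity.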

A short description of experiment [9]: BSK_IMphg_SRB.Mphg: Macrophage Viability Assessment in the BioMAP Diversity Plus: IMphg Assay (AID 2284295). The following applies: primary human endothelial cells with macrophages. The protocol: BSK_IMphg is a cell-based, multiplexed-readout assay that uses venular endothelial cells and macrophages, a human vascular primary cell, with measurements taken at 24 hours after chemical dosing in a microplate: 96-well plate.BSK_IMphg_SRB.Mphg is an assay component measured in the BSK_IMphg assay. It measures […] related to cell death using Sulforhodamine staining technology.Data from the assay component BSK_IMphg_SRB.Mphg was analyzed at the endpoint, BSK_IMphg_SRB.Mphg, in the positive analysis fitting direction relative to DMSO as the negative control and baseline of activity. Using a type of viability reporter, gain or loss-of-signal activity can be used to understand protein changes. […]
The levels of cell surface (or secreted, indicated by the prefix "s") biomarker endpoints were measured by ELISA. Overt cytotoxicity to cells in confluent adherent cultures (all systems other than the BT system) was assessed by measuring total protein levels using sulforhodamine B (SRB) staining in parallel cultures at the time of biomarker measurements, indicated as SRB endpoints. For proliferation assays for adherent cell types, individual cell types are cultured at sub-confluence and relative cell numbers quantified by SRB staining at time points optimized for each system (48 h: 3C and CASM3C systems; 72 h: BT and HDF3CGF systems; 96 h: SAg system). […] Plates were read after 6 h.

Read-out in experiment [10]: Thrombomodulin, THBD (gene 7056)
In words: BSK_LPS_Thrombomodulin: BioMAP Diversity Plus: LPS Assay for Thrombomodulin Biomarker Activity (AID 2284296). The note with it: primary human HUVEC with PBMC. An outline of the steps:
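Thrombomodulin on the surface of LPS-activated endothelial/PBMC co-cultures was quantified by ELISA at 24 hours post-dosing, with DMSO as baseline. Parallel SRB total-protein staining flagged overt cytotoxicity.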

Several values for one entry are separate records, joined by “and”; a condition that tells them apart may be missing. Identical values can stand only once. The source holds several records for some structures; these can differ, active in one and inactive in another. Activity calls are given as the source filed them. The calls were made as follows: active = hit-call score of the fitted dose curve at least 0.9, where 1 is the maximum; inactive = score below 0.9.

E-selectin (Homo sapiens), sequence (P16581 whole entry, looked up): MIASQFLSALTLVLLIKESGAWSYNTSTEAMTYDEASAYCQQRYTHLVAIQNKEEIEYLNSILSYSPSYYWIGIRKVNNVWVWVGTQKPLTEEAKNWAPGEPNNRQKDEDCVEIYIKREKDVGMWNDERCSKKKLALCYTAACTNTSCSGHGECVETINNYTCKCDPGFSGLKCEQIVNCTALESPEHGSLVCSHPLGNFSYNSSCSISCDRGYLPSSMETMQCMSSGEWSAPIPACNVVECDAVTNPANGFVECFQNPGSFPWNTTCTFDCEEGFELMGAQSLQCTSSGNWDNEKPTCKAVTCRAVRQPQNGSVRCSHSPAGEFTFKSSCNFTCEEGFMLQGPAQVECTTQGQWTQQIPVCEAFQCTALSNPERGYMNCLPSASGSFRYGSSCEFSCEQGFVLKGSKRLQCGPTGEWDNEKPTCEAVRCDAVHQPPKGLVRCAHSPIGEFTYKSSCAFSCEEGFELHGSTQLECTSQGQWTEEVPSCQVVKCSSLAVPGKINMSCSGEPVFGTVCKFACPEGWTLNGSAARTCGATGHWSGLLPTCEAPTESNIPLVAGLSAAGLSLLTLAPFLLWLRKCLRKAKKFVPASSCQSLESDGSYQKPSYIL

As to `O=C(O)COc1ccc(Cl)cc1Cl`, the outcome in experiment [1] and in experiment [2] was inactive.
As for `CC1(C)C(C=C(Cl)Cl)C1C(=O)OC(C#N)c1ccc(F)c(Oc2ccccc2)c1` (stereo not given), the molecule was called inactive in experiment [1] and in experiment [2].
As to `COP(=O)(OC)OC=C(Cl)Cl`, the AC50 in experiment [1] is 38.2 µM (active); in [2] it was 40 µM (active).
As for `O=S(=O)(O)C(F)(F)C(F)(F)C(F)(F)C(F)(F)C(F)(F)C(F)(F)C(F)(F)C(F)(F)F`, the AC50 in experiment [3] is 30 µM (active) and 8.71 µM (active); in experiment [5] it was 30 µM (active) and 38.2 µM (active); in experiment [8], 45.3 µM (active) [middle of 4 runs]; in experiment [2], 79.3 µM (active) and 16 µM (active). In addition, the result in experiment [3], in [4], in experiment [6], in experiment [7], in experiment [9] and in [10] was inactive. The call in experiment [1] was inactive.
For the molecule `CC1(c2ccc(Oc3ccccc3)cc2)OC(=O)N(Nc2ccccc2)C1=O` (stereo not given), the outcome in experiment [1] was inactive. Besides, the AC50 in experiment [2] was 5 µM (active).
As to `CNC(=O)CSP(=S)(OC)OC`, the molecule was called inactive in [1] and in experiment [2].
With `O=[N+]([O-])/N=C1\NCCN1Cc1ccc(Cl)nc1`, the result in [1] and in experiment [2] was inactive.
For `O=S1OCC2C(CO1)C1(Cl)C(Cl)=C(Cl)C2(Cl)C1(Cl)Cl` (stereo not given), the result in experiment [1] was inactive. For the same molecule, the AC50 in experiment [2] is 13.1 µM (active).
Turning to `CC(C)N(C(=O)COc1nnc(C(F)(F)F)s1)c1ccc(F)cc1`, the call in experiment [1] and in experiment [2] was inactive.
In the case of `CCC(C)(C)C(=O)OC1=C(c2ccc(Cl)cc2Cl)C(=O)OC12CCCCC2`, the outcome in [1] and in experiment [2] was inactive.
On to `CC[C@H](C)[C@H]1O[C@]2(C=C[C@@H]1C)C[C@@H]1C[C@@H](C/C=C(\C)[C@@H](O[C@H]3C[C@H](OC)[C@@H](O[C@H]4C[C@H](OC)[C@@H](O)[C@H](C)O4)[C@H](C)O3)[C@@H](C)/C=C/C=C3\CO[C@@H]4[C@H](O)C(C)=C[C@@H](C(=O)O1)[C@]34O)O2` (tested in a mixture with another compound), for which, in [1], the molecule was classed as inactive. Moreover, the AC50 in experiment [2] was 3.4 µM (active).
Take `COP(=S)(OC)Oc1ccc([N+](=O)[O-])cc1`: the outcome in [1] and in experiment [2] was inactive.
Regarding `O=C(O)C(F)(F)C(F)(F)C(F)(F)C(F)(F)C(F)(F)C(F)(F)C(F)(F)F`, the outcome in experiment [3], in [4], in experiment [5], in [6], in experiment [7] and in experiment [8] was inactive. Besides, the result in [9], in experiment [10], in [1] and in experiment [2] was inactive. Besides, the AC50 in experiment [8] is 30 µM (active); in experiment [10], 0.609 µM (active).
